Laboratory results published in the supplement of paper PMC11732987, “Enantioselective OTUD7B fragment discovery through chemoproteomics screening and high-throughput optimisation” (Communications Chemistry, 2025).

target: COPS5 (UniProt Q92905); experiment: log2 ratio of Biotin-Ahx-Ub-VS probe labelling (fragment/DMSO); higher = less target engagement (more negative = stronger competition), active = hit call of the paper (q ≤ 0.05, log2 ratio ≤ -1); settings: compound concentration: 200 uM; treatment time: 3 h
Experimental: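 Competitive ABPP in HEK293T cell lysate. Lysates were treated with each chloroacetamide fragment at 200 µM for 3 h, then with Biotin-Ahx-Ub-VS (0.5 µM, 1 h), NeutrAvidin-enriched and analysed by diaPASEF LC-MS/MS. Protein LFQ was median-normalised; average log2 ratio is fragment/DMSO from an unpaired t-test (n=3 treated, n=44 DMSO). Hits: q ≤ 0.05, log2 ratio ≤ -1, unique peptides ≥ 2.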

Sequence of COPS5 (Q92905 whole entry, looked up, the tested form may be a part): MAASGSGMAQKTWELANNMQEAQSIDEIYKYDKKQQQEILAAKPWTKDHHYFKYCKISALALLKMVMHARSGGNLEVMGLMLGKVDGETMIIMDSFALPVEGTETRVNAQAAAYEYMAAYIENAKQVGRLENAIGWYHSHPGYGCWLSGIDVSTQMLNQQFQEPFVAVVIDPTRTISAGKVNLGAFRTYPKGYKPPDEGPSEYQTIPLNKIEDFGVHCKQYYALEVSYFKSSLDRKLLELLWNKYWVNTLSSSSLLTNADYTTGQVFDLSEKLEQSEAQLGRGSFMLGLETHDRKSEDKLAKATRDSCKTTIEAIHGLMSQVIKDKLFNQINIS

log2 ratio of Biotin-Ahx-Ub-VS probe labelling, inactive:
O=C(O)C1Cc2ccccc2CN1C(=O)CCl (configuration not stated) 0.15
N#Cc1ccc(Cl)cc1NC(=O)CCl 0.289
NC(=O)C1CCCCN1C(=O)CCl (configuration not stated) 0.234
Cl.O=C(CCl)N1CCn2ncc(O)c2C1 0.242
O=C(CCl)N1CCC(O)(Cc2ccc(F)cc2)C1 (configuration not stated) 0.0199
Cn1cc(CN(Cc2ccc(Cl)cc2)C(=O)CCl)cn1 -0.179
Cl.O=C(CCl)N1CCN(Cc2ccccc2)CC1 -0.0604
